This is part of a sample that, as a whole, favours compounds with a hit. Of some 83,000 tested, about 20% had one in any assay.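 Note: values are percent growth. 100 is the growth of untreated cells, values between 100 and 0 indicate rising inhibition; between -100 and 0 indicates cell death.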 Unmarked numbers belong to inactive results. Active and inactive are the calls of the source. Rule for the calls: active = growth percent below 10; inactive = the rest.

Some test systems named below: HCT-15 colon; HT29 colon; SNB-75 CNS; SNB-19 CNS; U251 CNS; SK-MEL-5 melanoma; UACC-62 melanoma; LOX IMVI melanoma; SK-MEL-28 melanoma; SK-MEL-2 melanoma; EKVX NSCLC; SN12C renal; UO-31 renal; TK-10 renal; ACHN renal; CAKI-1 renal; A498 renal; CCRF-CEM leukemia; MOLT-4 leukemia; PC-3 prostate.
Test in all cases: NCI-60 one-dose screen, 48 h (100 = growth as untreated, 0 = no growth, -100 = all killed)
Common to all, as to settings: 10 µM unless noted

With `O=c1c2c(c(=O)n1O)c1c3ccc[nH]c3nc1c1nc3[nH]cccc3c12`, the growth in the assay with HCT-15 colon was 97%; with HT29 colon it was 89.7%; in the assay on SNB-75 CNS, 87%; in the assay with SNB-19 CNS it was 70.8%; in the assay with U251 CNS, 64.6%; in the assay with SK-MEL-5 melanoma it was 85.8%. The growth with UACC-62 melanoma is 63%; in the assay with LOX IMVI melanoma, 72.6%; with SK-MEL-28 melanoma, 96.2%; in the assay with SK-MEL-2 melanoma, 99.4%; in the assay on EKVX NSCLC it was 93.4%; in the assay on SN12C renal, 80.5%. Besides, the growth in the assay with UO-31 renal was 91%; in the assay on TK-10 renal it was 117%; with ACHN renal it was 88.3%; in the assay on CAKI-1 renal, 68.9%; with A498 renal it was 94.5%; with CCRF-CEM leukemia, 28.5%. Moreover, the growth with MOLT-4 leukemia is 43.7%.
`O=C1NN(C(=O)c2ccccc2)C(c2ccc(Cl)c(Cl)c2)=C/C1=C\c1ccc([N+](=O)[O-])cc1`: the growth is 71.8% with HCT-15 colon; 101% in the assay on HT29 colon; 58.7% in the assay on SNB-19 CNS; 69.7% in the assay on U251 CNS; 46.7% with PC-3 prostate; 86.8% in the assay on SK-MEL-5 melanoma. In addition, the growth in the assay with UACC-62 melanoma is 70.3%; with LOX IMVI melanoma, 86.9%; in the assay with SK-MEL-28 melanoma it was 111%; in the assay on SK-MEL-2 melanoma, 100%; in the assay with EKVX NSCLC, 88.3%; in the assay with SN12C renal it was 92.3%. Further, the growth with UO-31 renal was 61.9%; with TK-10 renal, 106%; with ACHN renal, 90.3%; with CAKI-1 renal it was 77.1%; in the assay with A498 renal it was 80.4%; in the assay with CCRF-CEM leukemia, 88.5%.
For the compound `COc1cc(/C(C)=C(\c2ccc(Cl)cc2)c2ccc(OCCN3CCCC3)cc2)ccc1F`, the growth was 7.9% (active) in the assay with HCT-15 colon; 8.92% (active) with HT29 colon; 84.2% in the assay on SNB-75 CNS; 79.8% in the assay with SNB-19 CNS; 46.1% with U251 CNS; 49.9% with SK-MEL-5 melanoma. For the same compound, the growth is 58% in the assay with UACC-62 melanoma; 46% with LOX IMVI melanoma; 69.3% in the assay with SK-MEL-28 melanoma; 98.8% in the assay on SK-MEL-2 melanoma; 74% in the assay with EKVX NSCLC; 70.2% in the assay with SN12C renal. Also, the growth is 39.7% in the assay with UO-31 renal; 69.3% in the assay with TK-10 renal; 83.1% with ACHN renal; 65.2% with CAKI-1 renal; 37.6% with CCRF-CEM leukemia; 32.6% in the assay on MOLT-4 leukemia.
Regarding `NC(=O)Nc1ccc(-n2cnc3cc(-c4ccc(O)cc4)ccc32)cc1`, the growth with HCT-15 colon was 97.8%; in the assay with HT29 colon, -7.1% (active); in the assay on SNB-75 CNS, 102%; in the assay with SNB-19 CNS, 98.7%; in the assay on U251 CNS it was 83.4%; in the assay on SK-MEL-5 melanoma, 85.9%. The growth in the assay on UACC-62 melanoma is 108%; with LOX IMVI melanoma, 104%; with SK-MEL-28 melanoma, 100%; in the assay on SK-MEL-2 melanoma it was 116%; in the assay on EKVX NSCLC, 112%; with SN12C renal, 94%. Moreover, the growth with UO-31 renal is 87.2%; with TK-10 renal, 121%; in the assay with ACHN renal, 92%; with CAKI-1 renal, 95.2%; in the assay on CCRF-CEM leukemia, 94.5%; in the assay on MOLT-4 leukemia, 84.9%.
In the case of `CCCCOc1ccc(/C=N/Nc2cc(C)nc3ccc(Br)cc23)cc1`, the growth in the assay on HCT-15 colon is -66% (active); in the assay on HT29 colon, -19.4% (active); in the assay with SNB-75 CNS it was 107%; in the assay with SNB-19 CNS it was 50.7%; with U251 CNS, -53.5% (active); in the assay with SK-MEL-5 melanoma it was 84.3%. The growth in the assay on UACC-62 melanoma is 87.3%; in the assay on LOX IMVI melanoma it was -96.9% (active); in the assay with SK-MEL-28 melanoma, 59.5%; in the assay with SK-MEL-2 melanoma, 106%; with EKVX NSCLC it was 69.9%; in the assay on SN12C renal, -78.4% (active). In addition, the growth with UO-31 renal was -71.1% (active); in the assay with TK-10 renal, 76.2%; in the assay on ACHN renal it was 19.9%; with CAKI-1 renal it was 71.3%; in the assay with CCRF-CEM leukemia it was 2.46% (active); in the assay on MOLT-4 leukemia, -26% (active).
Take `Oc1ccc(C(c2ccc(O)cc2)c2ccc(Br)cn2)cc1`: the growth with HCT-15 colon was 15.6%; in the assay on HT29 colon, 70.5%; in the assay on SNB-75 CNS it was -10.3% (active); in the assay with SNB-19 CNS it was 66.9%; in the assay with U251 CNS it was 86.9%; with SK-MEL-5 melanoma, 85.5%. The growth is 38.9% with UACC-62 melanoma; -12.2% (active) in the assay with LOX IMVI melanoma; 109% in the assay with SK-MEL-28 melanoma; 31.6% in the assay with SK-MEL-2 melanoma; -37.1% (active) in the assay with EKVX NSCLC; 1.64% (active) with SN12C renal. Moreover, the growth was 53% with UO-31 renal; 4.53% (active) in the assay on TK-10 renal; 21% in the assay with ACHN renal; 79.5% with CAKI-1 renal; 111% with CCRF-CEM leukemia; 101% with MOLT-4 leukemia.
Regarding `OC(c1cccc(C(F)(F)F)c1)c1cnccc1NC1CCCCC1` (stereo not given), the growth with HCT-15 colon is 81.3%; in the assay on HT29 colon, 37.9%; in the assay with SNB-75 CNS, 72.1%; in the assay on SNB-19 CNS, 89.3%; in the assay on U251 CNS it was 76%; in the assay with SK-MEL-5 melanoma, 69.6%. Also, the growth is 74% with UACC-62 melanoma; 82.4% with LOX IMVI melanoma; 98.4% in the assay on SK-MEL-28 melanoma; 92.6% in the assay with SK-MEL-2 melanoma; 77.6% with EKVX NSCLC; 52.2% with UO-31 renal. The growth in the assay with TK-10 renal is 82.7%; with ACHN renal, 87.2%; in the assay with CAKI-1 renal it was 69.5%; with A498 renal it was 77.4%; with CCRF-CEM leukemia it was 62%; in the assay with MOLT-4 leukemia, 71.6%.
In the case of `COCCCN1CC(O)=C(c2nc(-c3ccc(C)cc3)cs2)C1=N`, the growth with HCT-15 colon was 110%; with HT29 colon it was 128%; in the assay on SNB-75 CNS, 154%; with SNB-19 CNS it was 98.6%; in the assay with U251 CNS, 100%; in the assay on SK-MEL-5 melanoma, 103%. Besides, the growth with UACC-62 melanoma was 103%; in the assay with LOX IMVI melanoma it was 102%; in the assay on SK-MEL-28 melanoma it was 159%; in the assay on SK-MEL-2 melanoma, 113%; in the assay on EKVX NSCLC, 97.3%; in the assay with SN12C renal it was 92.9%. Further, the growth with UO-31 renal was 80.6%; in the assay with TK-10 renal, 138%; with ACHN renal it was 111%; in the assay on CAKI-1 renal, 96.1%; in the assay with A498 renal, 93.3%; in the assay on MOLT-4 leukemia, 86.4%.

For the origin of these results see PubChem BioAssay (NCI).
